The nature of experiment [1]: yeast TOR pathway RPL19A-GFP modulators, primary screen, cell-based, S. cerevisiae, multiplex flow cytometry (AID 1862; in the data active = percent of DMSO control GFP below about 86%;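 note: lower values mimic rapamycin by blocking the RPL19A rise seen in DMSO cells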). To be noted: S. cerevisiae RPL19A-GFP strain, flow cytometry fluorescence, 3 h; at 10 µM; stronger effect = lower value. (Flow cytometry measures light scatter and fluorescence of single cells or particles in a stream.)
The nature of experiment [2]: modulators of MEP2-GFP levels in yeast, primary screen, S. cerevisiae, multiplex flow cytometry (AID 1867;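 active = GFP response, as percent of the DMSO control, above the screen-wide mean plus 3 SD, about 139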;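 note: median GFP channel fluorescence of barcode-gated MEP2-GFP cells measured by flow cytometry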). The note with it: S. cerevisiae MEP2-GFP strain, 3 h, at 10 µM, stronger effect = higher value, 100% means same as DMSO wells.
A short description of experiment [3]: modulators of CIT2-GFP expression in yeast, primary screen, S. cerevisiae, GFP fusion, multiplex flow cytometry (AID 1870;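 active = percent response above a set limit, the screen-wide mean plus 3 SD, cut at about 130% in these data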;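 note: barcoded CIT2-GFP strain pooled with four other GFP strains with rapamycin as positive control; median GFP fluorescence per well over plate mean of DMSO wells so 100% = DMSO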). The note with it: 3 h, at 10 µM, stronger effect = higher value.
A short description of experiment [4]: modulators of LAP4-GFP expression in yeast, primary screen, S. cerevisiae, multiplex flow cytometry (AID 1873;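 active = GFP signal, as percent of the solvent control, above the screen mean plus 3 SD, about 149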). The note with it: 3 h, at 10 µM, stronger effect = higher value.
Experiment [5] is described as follows: modulators of AGP1-GFP expression in yeast TOR pathway, primary screen, cell-based, multiplex flow cytometry, S. cerevisiae (AID 1887;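 active = GFP signal above the screen-wide mean plus 3 SD, that is over about 124.5% of the solvent control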;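 note: AGP1-GFP fusion strain of S. cerevisiae within a five-strain barcoded multiplex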). The note with it: 3 h, at 10 µM, stronger effect = higher value.
Experiment [6] in a line: inhibitors of CD8+ T cell-vesicle binding, pilot screen, LFA-1/ICAM-1 modulator project, MLPCN validation set, flow cytometry (AID 2523;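 active = response below a set limit, under 55% cells CD8-positive and vesicle-bound, and CD8 cells' 90th-percentile brightness under 279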;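 for vesicle binding response: mean PE anti-B7-1 fluorescence of CD8+ cells relative to row control; 100% = QL9-loaded vesicles with DMSO vehicle in the same plate row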). To be noted: 2C mouse CD8+ T cells, at 7 µM, stronger effect = lower value; double positive events: measured here: CD8+/vesicle+ event percentage.
Experiment [7] has as its target Integrin beta-1 (Homo sapiens) + Integrin alpha-4 (Homo sapiens) (UniProt P13612+P05556). In words: inhibition of HUTS-21 binding to VLA-4, pilot screen, VLA-4 allosteric modulator project, U937 cells, HUTS-21 mAb, flow cytometry, validation set (AID 2674;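 active = inhibition above 50%, about 3 SD of the validation set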;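 note: antibody binding induced by the VLA-4 ligand LDV present at three times its Kd; 0% = LDV ligand with antibody and no compound and 100% = antibody without LDV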). To be noted: HUTS-21 LIBS mAb binding, at 6.7 µM, stronger effect = higher value, binding induced by LDV ligand.
A short description of experiment [8]: superoxide lowering in aged yeast cells, pilot screen, validation compound set (AID 2706;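 active = superoxide response below 65% of plate, a cut near 3 SD across the whole screen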;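 note: yeast exposed to compound for one week at 30 degrees C before staining; 100% = mean of all compound wells on the same plate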). The note with it: S. cerevisiae aging, superoxide DHE fluorescence; at 10 µM, stronger effect = lower value.
For experiment [9], the target named is Beta-adrenergic receptor kinase 1 (Homo sapiens) (UniProt P25098). Description: GRK2 binders displacing RNA aptamer, biochemical, validation, human GRK2, bead flow cytometry (AID 488806;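 active = aptamer binding inhibition above 30%, about 3 SD of noise from non-fluorescent compounds; inactive = inhibition at or below 30%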). To be noted: bead-bound GRK2, FAM-aptamer displacement, at 10 µM, stronger effect = higher value.
Sequence of Beta-adrenergic receptor kinase 1 (Homo sapiens) (P25098 whole entry, looked up): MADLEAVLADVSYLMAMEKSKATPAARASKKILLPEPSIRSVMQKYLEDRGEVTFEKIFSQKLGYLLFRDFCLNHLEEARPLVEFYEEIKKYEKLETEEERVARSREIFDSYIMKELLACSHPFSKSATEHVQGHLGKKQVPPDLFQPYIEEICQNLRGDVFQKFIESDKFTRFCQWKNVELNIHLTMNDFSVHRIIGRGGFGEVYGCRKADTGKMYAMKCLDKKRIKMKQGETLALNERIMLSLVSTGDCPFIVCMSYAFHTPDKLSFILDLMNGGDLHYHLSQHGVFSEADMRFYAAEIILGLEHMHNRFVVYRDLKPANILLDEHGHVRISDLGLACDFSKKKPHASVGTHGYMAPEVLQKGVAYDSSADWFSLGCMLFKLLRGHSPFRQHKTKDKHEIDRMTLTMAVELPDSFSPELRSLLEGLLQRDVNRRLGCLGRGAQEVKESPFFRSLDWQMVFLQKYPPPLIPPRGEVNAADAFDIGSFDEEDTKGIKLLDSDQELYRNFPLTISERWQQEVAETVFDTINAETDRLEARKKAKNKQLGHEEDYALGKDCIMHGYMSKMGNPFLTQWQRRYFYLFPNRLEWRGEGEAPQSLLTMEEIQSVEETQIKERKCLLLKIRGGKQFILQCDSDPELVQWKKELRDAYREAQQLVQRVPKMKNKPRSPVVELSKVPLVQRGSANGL
For experiment [10], the target named is AP-2 complex subunit beta (Homo sapiens) (UniProt P63010). Description: inhibitors of arrestin peptide binding to AP2, pilot screen, biochemical, validation set, GST-AP2 beads, flow cytometry (AID 504541).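 Note: AP2 carries R879A mutation and is captured from E. coli lysate; bead-bound FITC arrestin peptide fluorescence measuring arrestin peptide binding to AP2; 0% = DMSO wells and 100% = excess unlabeled arrestin peptide control.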 To be noted: FITC arrestin peptide, at 10 µM, stronger effect = higher value, AP2 beta2 appendage fragment, R879A mutant.
Sequence of AP-2 complex subunit beta (Homo sapiens) (P63010 whole entry, looked up, the tested form may be a part, one chain of several): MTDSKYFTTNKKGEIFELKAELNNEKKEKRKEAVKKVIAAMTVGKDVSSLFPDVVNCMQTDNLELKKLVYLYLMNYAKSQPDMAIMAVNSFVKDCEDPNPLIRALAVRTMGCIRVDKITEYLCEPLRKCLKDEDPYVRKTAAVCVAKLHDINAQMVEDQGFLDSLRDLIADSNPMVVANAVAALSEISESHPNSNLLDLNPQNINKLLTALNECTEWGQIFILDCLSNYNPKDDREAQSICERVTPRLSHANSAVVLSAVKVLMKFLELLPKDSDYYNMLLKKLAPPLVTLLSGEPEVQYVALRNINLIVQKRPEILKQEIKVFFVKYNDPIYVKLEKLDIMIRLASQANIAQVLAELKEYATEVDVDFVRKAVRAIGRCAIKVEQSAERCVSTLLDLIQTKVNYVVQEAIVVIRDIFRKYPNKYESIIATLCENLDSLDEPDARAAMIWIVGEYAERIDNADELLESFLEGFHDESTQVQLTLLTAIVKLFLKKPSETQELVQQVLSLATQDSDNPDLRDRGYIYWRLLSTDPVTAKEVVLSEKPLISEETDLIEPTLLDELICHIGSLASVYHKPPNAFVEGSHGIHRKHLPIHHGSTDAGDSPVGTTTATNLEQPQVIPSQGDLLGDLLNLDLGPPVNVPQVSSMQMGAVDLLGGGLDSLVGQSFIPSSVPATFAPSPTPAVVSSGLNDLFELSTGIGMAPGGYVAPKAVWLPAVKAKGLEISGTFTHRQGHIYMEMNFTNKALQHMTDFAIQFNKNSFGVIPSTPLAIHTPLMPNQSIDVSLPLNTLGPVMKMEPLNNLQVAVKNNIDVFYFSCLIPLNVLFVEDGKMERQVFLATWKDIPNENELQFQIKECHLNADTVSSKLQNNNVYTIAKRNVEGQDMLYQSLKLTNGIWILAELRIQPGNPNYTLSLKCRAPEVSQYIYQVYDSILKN
Experiment [11] can be described thus: yeast V-ATPase proton transport modulators, S. cerevisiae, pHLuorin, HTS validation (AID 504600; in the data active = response above about 15%;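 note: plate controls were DMSO for no effect and reference compound for full effect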). The note with it: S. cerevisiae pHLuorin cytosolic pH, at 10 µM, stronger effect = higher value.
Experiment [12] concerns anti-desmoglein-3 scFv antibody binding to human DSG3. In words: inhibitors of anti-DSG3 scFv binding to DSG3, pilot screen, biochemical, validation compound set, bead-based, flow cytometry (AID 588368;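 active = binding below the plate cutoff, the plate median minus 3 SD, with a reading above zero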;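 note: signal is the median channel fluorescence of bead-bound GFP antibody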). To be noted: Protein G beads, DSG3-Fc, scFv-GFP binding, at 10 µM, stronger effect = lower value.
A short description of experiment [13]: inhibitors of fungal efflux pumps CDR1, CDR2, MDR1, pilot screen, validation compound set, multiplex, phenotypic (AID 588506;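 active = efflux inhibition above 0.42, the validation set average plus 4 SD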;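 note: Nile Red retained in cells so higher fluorescence means more efflux inhibition; 0 = negative control wells and 1 = enniatin B 25 µM full block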). The note with it: S. cerevisiae pump-expressing triplex, Nile Red efflux flow cytometry; at 10 µM; stronger effect = higher value; the pumps come from Candida albicans.
Experiment [14] deals with ATP-binding cassette sub-family B member 6 (Homo sapiens) (UniProt Q9NP58). In words: ABCB6 transporter inhibitors, pilot screen, K562-ABCB6 cells, flow cytometry, validation set (AID 588550;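 active = inhibition above the screen-wide mean plus 3 SD, about 51%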;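 note: 0% = DMSO wells and 100% = benzethonium chloride 70 µM positive control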). To be noted: K562-ABCB6 porphyrin accumulation, 1 h, at 10 µM, stronger effect = higher value.
Sequence of ATP-binding cassette sub-family B member 6 (Homo sapiens) (Q9NP58 whole entry, looked up): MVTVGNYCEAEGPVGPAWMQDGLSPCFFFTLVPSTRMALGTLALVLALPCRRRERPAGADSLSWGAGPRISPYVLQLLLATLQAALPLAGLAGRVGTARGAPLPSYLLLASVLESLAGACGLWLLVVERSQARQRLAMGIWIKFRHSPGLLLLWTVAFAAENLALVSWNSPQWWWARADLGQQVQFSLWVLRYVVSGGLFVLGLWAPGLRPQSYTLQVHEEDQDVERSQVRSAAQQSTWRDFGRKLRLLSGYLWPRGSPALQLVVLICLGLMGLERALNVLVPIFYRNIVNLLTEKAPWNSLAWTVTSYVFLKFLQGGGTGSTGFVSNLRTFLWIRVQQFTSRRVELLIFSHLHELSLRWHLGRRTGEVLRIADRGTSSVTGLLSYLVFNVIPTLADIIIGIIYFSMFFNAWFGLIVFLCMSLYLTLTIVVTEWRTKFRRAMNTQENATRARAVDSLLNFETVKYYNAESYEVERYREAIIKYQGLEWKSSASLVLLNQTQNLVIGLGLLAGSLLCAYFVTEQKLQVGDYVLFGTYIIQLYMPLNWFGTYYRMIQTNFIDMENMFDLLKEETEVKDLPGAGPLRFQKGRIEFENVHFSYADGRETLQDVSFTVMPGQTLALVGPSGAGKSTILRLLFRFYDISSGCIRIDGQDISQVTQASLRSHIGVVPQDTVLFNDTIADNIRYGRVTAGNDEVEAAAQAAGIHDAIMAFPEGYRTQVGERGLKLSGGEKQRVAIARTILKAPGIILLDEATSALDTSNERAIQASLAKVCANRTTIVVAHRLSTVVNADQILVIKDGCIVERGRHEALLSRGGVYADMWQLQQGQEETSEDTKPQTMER
The nature of experiment [15]: promoters of myeloid differentiation in arrested cells, primary screen, cell-based, GFP/MAC1 double positive, flow cytometry, validation set (AID 588685;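 active = differentiation response of at least 50%, scaled between solvent and reference control, from cells with both markers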;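 note: compound exposure lasts four days before antibody staining and flow analysis; 0% = DMSO wells and 100% = 5 µM fulvestrant positive control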). To be noted: ER-HoxA9 marrow cells, stronger effect = higher value, normalized: vehicle 0, fulvestrant 100.

SMILES strings stand for the structures. Results filed as inconclusive are left out. Active and inactive are the calls of the source.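 Rule for the calls, unless noted: active = inhibition above 54%, about 3 SD of non-fluorescent compounds; inactive = the rest.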

Sequence of Integrin beta-1 (Homo sapiens) + Integrin alpha-4 (Homo sapiens) (P05556 whole entry, looked up): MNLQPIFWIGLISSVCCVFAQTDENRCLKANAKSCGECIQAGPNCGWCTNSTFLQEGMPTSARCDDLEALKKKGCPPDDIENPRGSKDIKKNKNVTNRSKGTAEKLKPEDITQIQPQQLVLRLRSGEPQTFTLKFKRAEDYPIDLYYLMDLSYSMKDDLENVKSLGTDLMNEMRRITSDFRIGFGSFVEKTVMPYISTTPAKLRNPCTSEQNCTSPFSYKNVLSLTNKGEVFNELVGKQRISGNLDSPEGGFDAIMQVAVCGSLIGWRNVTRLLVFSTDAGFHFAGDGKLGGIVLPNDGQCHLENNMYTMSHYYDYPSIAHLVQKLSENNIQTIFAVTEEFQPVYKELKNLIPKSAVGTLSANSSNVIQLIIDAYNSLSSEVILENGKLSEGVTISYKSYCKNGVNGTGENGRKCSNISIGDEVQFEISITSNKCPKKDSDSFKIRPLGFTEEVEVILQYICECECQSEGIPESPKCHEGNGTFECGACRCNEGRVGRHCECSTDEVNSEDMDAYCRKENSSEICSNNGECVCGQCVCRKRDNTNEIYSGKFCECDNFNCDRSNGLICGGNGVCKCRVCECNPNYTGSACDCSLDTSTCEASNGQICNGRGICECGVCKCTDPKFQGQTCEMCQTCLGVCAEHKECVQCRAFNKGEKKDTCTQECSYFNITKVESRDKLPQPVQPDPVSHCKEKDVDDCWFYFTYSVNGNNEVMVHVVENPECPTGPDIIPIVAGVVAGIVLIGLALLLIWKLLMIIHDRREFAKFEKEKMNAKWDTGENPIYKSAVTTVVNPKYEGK
Sequence of Integrin beta-1 (Homo sapiens) + Integrin alpha-4 (Homo sapiens) (P13612 whole entry, looked up): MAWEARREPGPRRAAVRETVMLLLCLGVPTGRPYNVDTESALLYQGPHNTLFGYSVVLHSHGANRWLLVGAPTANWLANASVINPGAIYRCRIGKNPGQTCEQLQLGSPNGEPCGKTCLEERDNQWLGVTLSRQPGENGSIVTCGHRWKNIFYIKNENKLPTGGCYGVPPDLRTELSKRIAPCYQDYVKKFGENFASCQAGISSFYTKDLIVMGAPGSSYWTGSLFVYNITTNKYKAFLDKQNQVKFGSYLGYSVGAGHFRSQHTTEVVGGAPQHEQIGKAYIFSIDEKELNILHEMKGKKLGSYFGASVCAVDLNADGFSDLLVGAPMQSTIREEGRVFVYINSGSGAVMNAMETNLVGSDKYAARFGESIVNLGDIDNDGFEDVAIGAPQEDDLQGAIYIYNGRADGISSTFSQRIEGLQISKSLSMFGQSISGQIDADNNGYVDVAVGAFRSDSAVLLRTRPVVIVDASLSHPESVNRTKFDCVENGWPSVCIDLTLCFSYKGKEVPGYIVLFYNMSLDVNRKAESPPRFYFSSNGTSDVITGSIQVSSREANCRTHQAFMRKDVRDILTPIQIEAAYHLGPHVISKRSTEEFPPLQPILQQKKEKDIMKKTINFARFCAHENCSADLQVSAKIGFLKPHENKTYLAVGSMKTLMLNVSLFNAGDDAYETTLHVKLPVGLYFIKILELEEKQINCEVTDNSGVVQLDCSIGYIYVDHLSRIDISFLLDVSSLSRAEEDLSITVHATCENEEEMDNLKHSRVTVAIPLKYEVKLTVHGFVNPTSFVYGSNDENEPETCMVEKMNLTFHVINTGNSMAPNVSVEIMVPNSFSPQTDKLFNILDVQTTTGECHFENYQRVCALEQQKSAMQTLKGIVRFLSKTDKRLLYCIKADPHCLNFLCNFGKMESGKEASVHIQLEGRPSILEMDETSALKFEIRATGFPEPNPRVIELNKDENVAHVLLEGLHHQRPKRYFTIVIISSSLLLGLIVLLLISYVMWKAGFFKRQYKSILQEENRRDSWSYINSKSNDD

One may read the inhibition as the drop in the measured response relative to a control, in per cent. Regarding `Cc1ccc(-n2ncc3c(Nc4cccc(C(=O)O)c4)ncnc32)cc1`, the percent of DMSO control GFP in experiment [1] is 100% (inactive). The GFP response vs DMSO in experiment [2] was 102% (inactive); in experiment [4] it was 105% (inactive). In experiment [3], the percent response of DMSO control was 93% (inactive). Moreover, the GFP response, % of DMSO in experiment [5] was 93.9% (inactive). Moreover, the double positive events in experiment [6] amounted to 66.3%. For the same molecule, in experiment [6], the vesicle binding response was 217% (inactive). Also, the inhibition was -5.84% (inactive) in [7], -0.33% (inactive) in [10] and 5% (inactive) in [14]. In experiment [8], the superoxide response (% of plate) was 105% (inactive). Further, in experiment [9], the aptamer binding inhibition was -2% (inactive). Besides, the response in experiment [11] was -4.83% (inactive). Besides, the binding (% of control) in experiment [12] is 101% (inactive). Further, in experiment [13], the efflux inhibition (fraction of control) is 0.1 (inactive). The differentiation response in [15] was 74.1% (active).
On to `N#Cc1c2c(c(-c3ccccc3)[nH]c1=O)CCCC2`, for which the percent of DMSO control GFP in experiment [1] was 102% (inactive). Further, the results for the GFP response vs DMSO in [2] and in experiment [4] were 98.9% (inactive) and 85.3% (inactive), respectively. The percent response of DMSO control in [3] was 103% (inactive). In addition, in experiment [5], the GFP response, % of DMSO is 100% (inactive). This molecule also had a double positive events in experiment [6] of 56.8%. For the same molecule, in [6], the vesicle binding response is 158% (inactive). Besides, the inhibition in experiment [7] was -7.7% (inactive); in experiment [10], -4.92% (inactive); in experiment [14], 5% (inactive). In [8], the superoxide response (% of plate) was 94% (inactive). Also, the aptamer binding inhibition in experiment [9] was 3% (inactive). Besides, in experiment [11], the response was -1.34% (inactive). The binding (% of control) in experiment [12] was 98.8% (inactive). For the same molecule, the efflux inhibition (fraction of control) in [13] was -0.05 (inactive). Moreover, the differentiation response in [15] was -22.8% (inactive).
As for `CC(C)(C)c1csc(N/N=C/c2cccnc2)n1`, the percent of DMSO control GFP in experiment [1] was 99% (inactive). Also, the GFP response vs DMSO in experiment [2] was 106% (inactive); in experiment [4] it was 107% (inactive). In addition, the percent response of DMSO control in experiment [3] was 95.9% (inactive). Besides, the GFP response, % of DMSO in [5] was 87.4% (inactive). In [6], this molecule gave a double positive events of 53.8%. In addition, the vesicle binding response in experiment [6] was 163% (inactive). Besides, the results for the inhibition in experiment [7], in experiment [10] and in experiment [14] were 17.5% (inactive), 5.38% (inactive) and 7% (inactive), respectively. Further, the superoxide response (% of plate) in [8] is 96% (inactive). Besides, the aptamer binding inhibition in [9] is 5% (inactive). Moreover, the response in experiment [11] was 1.92% (inactive). Moreover, the binding (% of control) in experiment [12] is 99.3% (inactive). Also, the efflux inhibition (fraction of control) in experiment [13] was -0.12 (inactive). For the same molecule, the differentiation response in experiment [15] was 4.64% (inactive).
For the molecule `CC(=O)c1c(N)nc2n(c1=O)CCCCC2`, the percent of DMSO control GFP in [1] was 103% (inactive). The GFP response vs DMSO in experiment [2] is 102% (inactive); in [4], 93.3% (inactive). For the same molecule, in experiment [3], the percent response of DMSO control was 108% (inactive). Moreover, in experiment [5], the GFP response, % of DMSO is 102% (inactive). In [6], this molecule yielded a double positive events of 55.2%. For the same molecule, in experiment [6], the vesicle binding response was 201% (inactive). In addition, the inhibition in experiment [7] is 14.7% (inactive); in experiment [10] it was 2.65% (inactive); in experiment [14] it was 10% (inactive). Also, the superoxide response (% of plate) in experiment [8] is 94.2% (inactive). The aptamer binding inhibition in experiment [9] was 4% (inactive). Besides, the response in experiment [11] is 0.91% (inactive). In addition, the binding (% of control) in [12] is 98.7% (inactive). Besides, the efflux inhibition (fraction of control) in experiment [13] is -0.09 (inactive). The differentiation response in experiment [15] is 9.49% (inactive).
`CC(=O)OCC(=O)C1=CCC2C3CCC4=CC(=O)C=CC4(C)C3(F)C(OC(C)=O)CC12C` (stereo not given): the percent of DMSO control GFP in experiment [1] is 99.8% (inactive). In addition, the GFP response vs DMSO in experiment [2] is 101% (inactive); in experiment [4] it was 84.3% (inactive). Moreover, the percent response of DMSO control in [3] was 106% (inactive). Further, the GFP response, % of DMSO in experiment [5] is 105% (inactive). Further, the double positive events in experiment [6] came to 59%. Moreover, the vesicle binding response in experiment [6] was 180% (inactive). Besides, the inhibition in experiment [7] was 6.29% (inactive); in experiment [10] it was -3.56% (inactive); in [14] it was 9% (inactive). Besides, the superoxide response (% of plate) in experiment [8] is 87.6% (inactive). Moreover, the aptamer binding inhibition in experiment [9] was 7% (inactive). Moreover, in experiment [11], the response was 6.47% (inactive). Moreover, the binding (% of control) in [12] is 96.2% (inactive). In addition, the efflux inhibition (fraction of control) in experiment [13] was 0.18 (inactive). Also, in experiment [15], the differentiation response is -11.5% (inactive).

(Values after PubChem BioAssay.)
